Results as given in PubChem BioAssay (Tox21).
Records with an inconclusive call do not appear. Calls of active or inactive are those of the source. Unless noted, calls follow the shape of the full dose curve.

Legend:
[1] = qHTS assay to identify small molecule agonists of the sonic hedgehog signaling (Shh) pathway (AID 1259368); conditions: NIH/3T3 Gli1-Luc reporter, luciferase, 24 h; series mostly up to 92.4 µM;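 also: NIH/3T3-derived 3T3Gli1-Luc cells carrying a stable Gli1-driven firefly luciferase reporter; nearly all actives have a fitted effect of over 15% in size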
How it was run: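 NIH/3T3-derived 3T3Gli1-Luc cells with stably integrated Gli1-driven firefly luciferase, 2,000 cells/well, compounds added after 4 hr. Incubated 24 hr at 37C, 5% CO2; luminescence read after 30 min with luciferase reagent at room temperature.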

[2] = qHTS assay to identify small molecule antagonists of the sonic hedgehog signaling (Shh) pathway (AID 1259369); conditions: NIH/3T3 Gli1-Luc reporter, Shh antagonist, luminescence 24 h; series mostly up to 92.4 µM; also: nearly all actives have a fitted effect of over 45% in size
How it was run: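 NIH/3T3-derived Gli1-Luc reporter cells plated 4 h, dosed with compound, then stimulated with conditioned medium for 24 h at 37 C. Firefly luciferase luminescence read after 30 min with detection reagent at room temperature.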

[3] = target: Estrogen receptor beta (Homo sapiens) (UniProt Q92731); assay: qHTS assay to identify small molecule agonists of the estrogen receptor beta (ER-beta) signaling pathway (AID 1259377; active = well fitted activation curve with a large enough effect in the signal ratio in the repeat runs, not every such curve was filed as active; the % refers to the signal ratio); conditions: ER-beta-UAS-bla HEK293T, beta-lactamase FRET ratio, 16 h; series mostly up to 92.4 µM
How it was run: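 Beta-lactamase reporter readout: fluorescence of LiveBLAzer B/G FRET substrate after 2 h at room temperature, following 16 h compound treatment of ER-beta-UAS-bla HEK293T cells at 37C in 2% charcoal-stripped FBS medium.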

[4] = qHTS assay to identify small molecule agonists of the androgen receptor (AR) signaling pathway in the presence of an antagonist - cell viability counter screen (AID 1259379; active = well fitted curve in the direction sought with a large enough effect in the repeat runs; an effect the other way counts as inactive or inconclusive;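 also: MDA-kb2 human breast cancer cells carrying an MMTV luciferase reporter; nearly all actives have a fitted effect of over 25% in size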); conditions: MDA-kb2 viability, CellTiter-Fluor, 16 h; series mostly up to 92.4 µM
How it was run: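 MDA-kb2 cells (MMTV-luciferase, AR/GR), 3,000/well, 5 h attachment, then 3.0 µM nilutamide (final) and compounds at 15 concentrations. Viability by CellTiter-Fluor fluorescence after 16 h at 37 °C, 0% CO2, in the reporter wells.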

[5] = qHTS assay to identify small molecule agonists of the estrogen receptor beta (ER-beta) signaling pathway - cell viability counter screen (AID 1259380; active = well fitted curve in the direction sought with a large enough effect in the repeat runs; an effect the other way counts as inactive or inconclusive; also: nearly all actives have a fitted effect of over 30% in size); conditions: ER-beta-bla HEK293T viability, CellTiter-Glo luminescence, 16 h; series mostly up to 92.4 µM
How it was run: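 ER-beta-UAS-bla HEK293T cells in medium with 2% charcoal-stripped FBS, pre-incubated 6 hr, then treated 16 hr at 37C. Cytotoxicity read in the same wells by CellTiter-Glo luminescence after 30 min at room temperature.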

[6] = qHTS assay to identify small molecule antagonists of the estrogen receptor beta (ER-beta) signaling pathway - cell viability counter screen (AID 1259382; active = well fitted curve in the direction sought with a large enough effect in the repeat runs; an effect the other way counts as inactive or inconclusive; also: nearly all actives have a fitted effect of over 55% in size); conditions: ER-beta-UAS-bla HEK293T viability, CellTiter-Glo luminescence, 16 h; series mostly up to 92.4 µM
How it was run: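 ER-beta-UAS-bla HEK293T cells in 2% charcoal-stripped FBS medium, treated with compound plus 1 nM 17-beta-estradiol for 16 h at 37C. Viability read by CellTiter-Glo luminescence after 30 min at room temperature in the same wells.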

[7] = target: Estrogen receptor (Homo sapiens) (UniProt P03372); assay: qHTS assay to identify small molecule agonists of the estrogen receptor alpha (ER-alpha) signaling pathway in the presence of an antagonist (AID 1259383); conditions: VM7Luc4E2 cells, ERE-luciferase, +ICI-182,780, 22 h; series mostly up to 92.4 µM; also: top concentration of the series differs between compounds; nearly all actives have a fitted effect of over 15% in size
How it was run: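 VM7Luc4E2 cells express endogenous full-length ER-alpha with an ERE-luciferase reporter and were hormone-deprived for 5 days. Compounds at 15 concentrations were added with 10.0nM ICI-182,780 for 22hr at 37C. Luminescence was read with ONE-Glo.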

[8] = qHTS assay to identify small molecule agonists or antagonists of the thyroid stimulating hormone receptor (TSHR) signaling pathway - wild type cell line counter screen (AID 1259384); conditions: HEK293 wild type, cAMP HTRF counter-screen, active compounds read high; series mostly up to 92.4 µM
How it was run: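 Wild-type Hek293 cells, 800/well, 18 h at 37C, then compound with Ro20-1724 for 30 min RT. cAMP by HTRF (cAMP-d2/anti-cAMP cryptate), 1 h RT, fluorescence read. 15 concentrations, triplicates.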

[9] = target: Androgen receptor (Homo sapiens) (UniProt P10275); assay: qHTS assay to identify small molecule agonists of the androgen receptor (AR) signaling pathway in the presence of an antagonist (AID 1259381); conditions: MDA-kb2 MMTV-luciferase, AR agonist + nilutamide, 16 h; series mostly up to 42.5 µM; also: nearly all actives have a fitted effect of over 15% in size
How it was run: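 MDA-kb2 cells carrying MMTV-luciferase (AR/GR responsive), 3,000 cells/well, co-treated with 3.0 uM nilutamide final. Compounds at 15 concentrations, 16 hr at 37C without CO2. Luciferase luminescence read after 30 min with ONE-Glo.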

[10] = target: Estrogen receptor beta (Homo sapiens) (UniProt Q92731); assay: qHTS assay to identify small molecule antagonists of the estrogen receptor beta (ER-beta) signaling pathway (AID 1259378; active = well fitted inhibition curve with a large enough effect in the signal ratio in the repeat runs, not every such curve was filed as active; the % refers to the signal ratio); conditions: ER-beta-UAS-bla HEK293T, beta-lactamase FRET ratio, 16 h; series mostly up to 92.4 µM
How it was run: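 ER-beta-UAS-bla HEK293T cells in 2% charcoal-stripped FBS medium treated with compound plus 1nM final 17-beta-estradiol for 16 hr at 37C. Beta-lactamase reporter read by FRET substrate fluorescence after 2 hours at room temperature.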
% is scaled to controls: 0 for no effect and ±100 for the full control effect.

Sequence of Androgen receptor (Homo sapiens) (P10275 whole entry, looked up): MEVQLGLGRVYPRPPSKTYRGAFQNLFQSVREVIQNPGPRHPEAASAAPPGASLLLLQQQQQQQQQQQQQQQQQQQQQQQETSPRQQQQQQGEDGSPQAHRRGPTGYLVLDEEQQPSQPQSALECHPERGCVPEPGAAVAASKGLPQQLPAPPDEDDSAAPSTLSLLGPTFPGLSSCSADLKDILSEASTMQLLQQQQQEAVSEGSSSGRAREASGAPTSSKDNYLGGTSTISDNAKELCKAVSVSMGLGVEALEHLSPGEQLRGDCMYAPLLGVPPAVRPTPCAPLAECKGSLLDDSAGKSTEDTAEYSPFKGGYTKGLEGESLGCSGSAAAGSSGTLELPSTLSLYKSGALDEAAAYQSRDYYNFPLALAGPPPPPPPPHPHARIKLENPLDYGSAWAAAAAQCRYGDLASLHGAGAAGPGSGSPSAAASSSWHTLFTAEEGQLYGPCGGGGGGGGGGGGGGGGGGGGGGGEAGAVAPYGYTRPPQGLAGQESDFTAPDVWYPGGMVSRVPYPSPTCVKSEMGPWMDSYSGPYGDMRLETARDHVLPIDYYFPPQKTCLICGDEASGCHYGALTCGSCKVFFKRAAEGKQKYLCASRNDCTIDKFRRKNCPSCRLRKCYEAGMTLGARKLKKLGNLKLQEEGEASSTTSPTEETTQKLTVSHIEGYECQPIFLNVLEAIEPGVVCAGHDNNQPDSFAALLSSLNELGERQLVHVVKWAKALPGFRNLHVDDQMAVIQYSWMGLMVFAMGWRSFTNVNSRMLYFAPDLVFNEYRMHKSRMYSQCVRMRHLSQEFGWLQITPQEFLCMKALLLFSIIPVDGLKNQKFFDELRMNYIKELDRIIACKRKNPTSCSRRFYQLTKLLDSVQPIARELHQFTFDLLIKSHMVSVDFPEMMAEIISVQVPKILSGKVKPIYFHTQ
Sequence of Estrogen receptor beta (Homo sapiens) (Q92731 whole entry, looked up): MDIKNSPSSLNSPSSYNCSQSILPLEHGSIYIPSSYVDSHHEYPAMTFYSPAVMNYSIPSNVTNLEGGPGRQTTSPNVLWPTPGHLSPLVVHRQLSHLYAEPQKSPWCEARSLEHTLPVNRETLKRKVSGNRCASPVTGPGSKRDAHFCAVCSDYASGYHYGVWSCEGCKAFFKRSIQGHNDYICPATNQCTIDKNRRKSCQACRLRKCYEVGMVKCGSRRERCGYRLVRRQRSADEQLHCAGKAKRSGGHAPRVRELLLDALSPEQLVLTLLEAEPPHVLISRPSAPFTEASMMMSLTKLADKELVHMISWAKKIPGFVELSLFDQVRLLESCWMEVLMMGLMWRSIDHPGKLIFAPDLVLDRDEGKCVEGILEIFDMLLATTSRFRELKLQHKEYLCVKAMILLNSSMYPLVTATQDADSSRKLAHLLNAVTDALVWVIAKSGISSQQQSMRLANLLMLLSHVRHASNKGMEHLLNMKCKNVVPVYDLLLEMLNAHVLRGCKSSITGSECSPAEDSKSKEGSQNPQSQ
Sequence of Estrogen receptor (Homo sapiens) (P03372 whole entry, looked up): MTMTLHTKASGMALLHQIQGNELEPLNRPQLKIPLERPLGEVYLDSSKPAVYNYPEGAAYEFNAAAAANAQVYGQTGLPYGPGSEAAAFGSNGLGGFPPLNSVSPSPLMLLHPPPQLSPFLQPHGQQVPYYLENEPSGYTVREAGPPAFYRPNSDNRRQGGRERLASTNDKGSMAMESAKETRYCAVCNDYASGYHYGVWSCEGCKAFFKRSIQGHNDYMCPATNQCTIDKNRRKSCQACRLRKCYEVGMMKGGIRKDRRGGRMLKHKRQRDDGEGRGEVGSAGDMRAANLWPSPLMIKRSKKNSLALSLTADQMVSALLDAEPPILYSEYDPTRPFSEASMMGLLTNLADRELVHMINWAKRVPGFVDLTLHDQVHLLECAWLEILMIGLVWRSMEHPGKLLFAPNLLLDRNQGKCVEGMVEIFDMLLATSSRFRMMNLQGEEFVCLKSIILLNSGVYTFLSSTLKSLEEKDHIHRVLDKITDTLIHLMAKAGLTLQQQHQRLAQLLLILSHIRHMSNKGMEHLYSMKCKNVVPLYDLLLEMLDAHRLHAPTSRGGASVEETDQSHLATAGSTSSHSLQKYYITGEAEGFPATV

COCc1ccc(COC)cc1
inactive: Potency [1] | Potency [2] | outcome [3] | Potency [4] | Potency [5] | Potency [6] | Potency [7]

COc1ccc(COC=O)cc1
inactive: Potency [1] | Potency [2] | outcome [3] | Potency [4] | Potency [5] | Potency [6] | Potency [7] | outcome [8]

C=CCn1c(=O)n([C@@H]2O[C@H](CO)[C@@H](O)[C@H]2O)c2nc(N)[nH]c(=O)c21
inactive: Potency [1] | Potency [2] | outcome [3] | Potency [4] | Potency [5] | Potency [9] | Potency [6] | Potency [7] | outcome [8]

CC(C=O)Cc1ccc(C(C)C)cc1 (configuration not stated)
inactive: Potency [1] | Potency [2] | outcome [3] | Potency [4] | Potency [5] | Potency [6] | outcome [8]

Cc1ccccc1Br
inactive: Potency [1] | Potency [2] | outcome [3] | Potency [4] | Potency [5] | Potency [6] | outcome [8]

Cn1ccc2cc3c(cc21)CCN3C(=O)Nc1cccnc1
inactive: activity change [1] 11% [at 18.9 µM, active compounds read high] | activity change, negative = inhibition [2] 1.03% [at 19 µM] | activation [3] -2.3% [at 19 µM] | activity change, negative = cytotoxicity [4] 2.26% [at 19 µM] | activity change, negative = cytotoxicity [6] -14.8% [at 19 µM] | activation [7] 12% [at 19 µM] | cAMP activity change [8] -0.339% [at 18.9 µM]

N#CCN(CC#N)CCN(CC#N)CC#N
inactive: Potency [1] | Potency [2] | outcome [3] | Potency [4] | Potency [5] | Potency [6] | outcome [8]

O=C(O)C(O)[C@H](O)[C@@H](O)[C@H](O)[C@H](O)CO (some centres not stated)
inactive: Potency [1] | Potency [2] | outcome [3] | Potency [10] | Potency [4] | Potency [7] | outcome [8]

CCCCCCOC(=O)CC(CC(=O)OCCCCCC)(OC(=O)CCC)C(=O)OCCCCCC
inactive: Potency [1] | Potency [2] | outcome [3] | Potency [4] | Potency [5] | Potency [9] | Potency [6] | Potency [7] | outcome [8]

CCCc1ccc(N)cc1
inactive: Potency [1] | Potency [2] | outcome [3] | Potency [4] | Potency [5] | Potency [6] | Potency [7] | outcome [8]

CN(C)N=Nc1ccccc1
inactive: Potency [1] | Potency [2] | outcome [3] | Potency [4] | Potency [5] | Potency [6] | outcome [8]

CCCCc1ccc2cccc(S(=O)(=O)O)c2c1
inactive: Potency [1] | Potency [2] | outcome [3] | Potency [4] | Potency [5] | Potency [9] | Potency [6] | Potency [7] | outcome [8]

CC(C)[N+](C)(C)CC(O)COc1cccc2ccccc12 (configuration not stated)
inactive: Potency [1] | Potency [2] | outcome [3] | Potency [4] | Potency [5] | Potency [6] | Potency [7] | outcome [8]

CC1(C)OC(=O)Nc2ccc(Br)cc21
inactive: Potency [1] | Potency [2] | Potency [4] | Potency [5] | Potency [9] | Potency [6] | Potency [7] | outcome [8]

CCCCCCCCCCCl
inactive: Potency [1] | Potency [2] | Potency [4] | Potency [5] | Potency [6] | Potency [7]

CC(C)(C)C(=O)/C=C/c1ccc(Cl)cc1
inactive: Potency [1] | Potency [2] | outcome [3] | Potency [4] | Potency [6] | Potency [7] | outcome [8]

CCCCCC[C@@H](CCC)C(=O)O
inactive: Potency [1] | Potency [2] | outcome [3] | Potency [4] | Potency [6] | Potency [7] | outcome [8]

CCCCCCCCCCCCCCC
inactive: Potency [1] | Potency [2] | outcome [3] | Potency [4] | Potency [6] | outcome [8]

OC1OC[C@@H](O)[C@H](O)[C@H]1O (some centres not stated)
inactive: Potency [1] | Potency [2] | Potency [4] | Potency [5] | Potency [6]

CCCCCCCCN(C)CCCCCCCC
inactive: Potency [1] | Potency [2] | Potency [4] | Potency [5] | Potency [9] | Potency [6] | Potency [7] | outcome [8]
